Experimental data: PubChem BioAssay AID2842 (Southern Research Institute, 2010)
Out of some 24,000 compounds screened, about 1,200 (5%) were called active. Inconclusive results (about 2%) are left out. How the calls were made is not given here. Not all results are given here.

Test: Mycobacterium tuberculosis H37Rv growth inhibition, putative kinase inhibitor library, confirmatory dose response (AID 2842);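 further: bacteria incubated one week before Alamar blue readout; 0% = bacteria only wells and 100% = bacteria with high antibiotic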
Conditions: M. tuberculosis H37Rv growth inhibition; CC50: measured here: Vero cell cytotoxicity; inhibition: active compounds read high

Structure (SMILES) | inhibition
CC1(C)Cc2c(sc(NC(=O)c3cccc(F)c3)c2C#N)C(C)(C)N1 | -10.1% (inactive)
Cc1nnc(SCc2ccc([N+](=O)[O-])cc2)n(N)c1=O | 1.18% (inactive)
O=C1/C(=C/c2ccc(Br)cc2)Oc2cc(O)ccc21 | 8.31% (inactive)
COc1ccc(CNc2nc3c(-c4ccc(Cl)cc4)nnn3c3ccccc23)cc1 | 4.87% (inactive)
O=C(Nc1nc2c(cc3c4c(cccc42)CC3)s1)C(c1ccccc1)c1ccccc1 | 10.3% (inactive)
Cc1cc(OC(=O)C23CC4CC(CC(C4)C2)C3)c([N+](=O)[O-])c(=O)[nH]1 | 2.01% (inactive)
C=CCn1c(N(C)C)nc2c1c(=O)[nH]c(=O)n2C | -2.63% (inactive)
CCOc1ccccc1NC(=O)c1oc2ccccc2c1NC(=O)COc1ccccc1 | 10.5% (inactive)
COc1ccc(Cn2cc(C(=O)c3ccc(Cl)cc3)c(=O)c3cc4c(cc32)OCCO4)cc1 | 14.9% (inactive)
CCOc1ccc(C(=O)Nc2c3c(nn2C(C)(C)C)CS(=O)C3)cc1 (stereo not drawn) | 6.89% (inactive)
CCCC(=O)Nc1nnc(-c2cccc(C)c2)s1 | 5.77% (inactive)
COC(=O)c1ccc(NC(=O)CSc2nnc(C)c(=O)n2N)cc1 | 6.15% (inactive)
Cc1ccc(NC(=O)CSc2nnc(CCC(=O)O)c(=O)[nH]2)cc1C | -8.56% (inactive)
O=c1cnnc(N/N=C/c2ccc(O)cc2O)[nH]1 | 45.3% (inactive)
O=C1C(=O)N(CCCN2CCOCC2)C(c2cccc(F)c2)/C1=C(\O)c1ccncc1 (stereo not drawn) | -3.95% (inactive)
CCOc1ccc(N2CC(NC(=O)Nc3cccc(C)n3)CC2=O)cc1 (stereo not drawn) | 8.06% (inactive)
O=S(=O)(Nc1cc(Sc2ncn[nH]2)c(O)c2ccccc12)c1ccc(F)cc1 | -6.45% (inactive)
COc1ccccc1NC(=O)CCCN1C(=O)c2cccc3cccc(c23)C1=O | 16.8% (inactive)
COc1ccccc1NC(=O)c1oc2ccccc2c1NC(=O)c1ccc(Cl)c([N+](=O)[O-])c1 | 3.99% (inactive)
COc1ccc(OCC(=O)N/N=C/c2ccccc2O)cc1 | -13% (inactive)
O=C(/C=C/c1cccs1)Nc1nncs1 | -2.33% (inactive)
COc1cccc2c1OC(c1ccncc1)N1N=C(c3cc(C)ccc3O)CC21 (stereo not drawn) | 0.62% (inactive)
Cc1ccccc1NC(=O)CSc1nnc(Cn2c(=O)sc3ccccc32)n1C | -1.23% (inactive)
COc1ccc(-n2c(=O)[nH]c3c(C(N)=O)nc(-c4ccncc4)nc32)cc1 | 1.06% (inactive)

Structure (SMILES) | inhibition
CC(C)c1nnc(SCc2c(Cl)ccc(Cl)c2Cl)n1N | -13.8% (inactive)
O=C(Nc1ccc2c(c1)OCO2)c1cnc2n(c1=O)CCS2 | 0.45% (inactive)
Cc1nnc(NC(=O)CSc2nc3c(c(=O)n2-c2ccccc2)SCC3)s1 | -2.21% (inactive)
Cc1oc2c(CN3CCN(C)CC3)c(O)ccc2c(=O)c1-c1nc2ccccc2s1 | -15.1% (inactive)
Cc1ccc(CSc2nc3c([nH]2)c(=O)n(C)c(=O)n3C)cc1 | 6.64% (inactive)
NC(=O)c1oc2ccccc2c1NC(=O)c1ccc(Cl)s1 | 14.6% (inactive)
Nc1nc(SCC(=O)Nc2ccc(F)cc2F)[nH]c(=O)c1NC(=O)c1ccc(Br)cc1 | -9.37% (inactive)
Cc1cc2nnc(SCC(=O)Nc3ccccc3)n2c2ccccc12 | 0.4% (inactive)
COc1cccc(NC(=O)Nc2nc3c(s2)C(=O)CC(C)(C)C3)c1 | 8.4% (inactive)
CCN(c1ncnc(N)c1[N+](=O)[O-])C1CCCCC1 | 5.41% (inactive)
COc1ccc(NC(=O)CSc2nnc3ccc(-c4ccncc4)nn23)cc1 | -9.39% (inactive)
O=C(CSc1nnc2[nH]c(=O)ccn12)Nc1ccc([N+](=O)[O-])cc1 | -13.1% (inactive)
CN(CCC#N)c1ccc(C=C2C(=O)NC(=S)NC2=O)cc1 | 5.58% (inactive)
COC(=O)C1=C(C)NC(=O)NC1c1ccc(Cl)cc1 (stereo not drawn) | 1.95% (inactive)
CC(C)CCSc1nc2c(c(=O)[nH]c(=O)n2C)n1CC(O)COc1ccc(Cl)cc1 (stereo not drawn) | 21.4% (inactive)
COc1cccc(N2CC(C)Cn3c2nc2c3c(=O)[nH]c(=O)n2C)c1 (stereo not drawn) | 0.57% (inactive)
CC1Cc2nc(SCc3ccccn3)n(-c3ccc(F)cc3)c(=O)c2S1 (stereo not drawn) | 20% (inactive)
Cc1cccc(-n2ccnc2SCC(=O)Nc2nc3ccccc3s2)c1C | 4.43% (inactive)
CCOc1ccc(/C(O)=C2\C(=O)C(=O)N(CCCn3ccnc3)C2c2ccc(F)cc2)cc1Cl (stereo not drawn) | -17.6% (inactive)
CSc1ccc2nc(Nc3ccc(F)cc3F)sc2c1 | 8.52% (inactive)
C=CCOC(=O)C1=C(C)Nc2[nH]c(=O)[nH]c(=O)c2C1c1ccc(Cl)c(Cl)c1 (stereo not drawn) | -6.17% (inactive)
Nc1nc(SCC(=O)N2CCCCCC2)[nH]c(=O)c1NC(=O)c1ccco1 | -18.5% (inactive)
O=C(Nc1nc(-c2ccc(Cl)cc2Cl)cs1)c1ccc2c(c1)OCCO2 | 0.34% (inactive)
CC1=C(C(=O)Nc2ccc(Cl)cc2)C(c2ccccc2Cl)C(C#N)=C(SCC(N)=O)N1 (stereo not drawn) | 71.6% (inactive)
